Screening results from PubChem BioAssay.
FBW7 activator: FBW7 E3 ligase activators, primary screen, biochemical, AlphaScreen, human; F-box/WD repeat-containing protein 7 (Homo sapiens), Q969H0; AlphaScreen FBW7–phospho-cyclin E peptide binding, activator screen; normalized activity (activation), % at 26.1 µM; 650,000 tested, 0.13% active; in the data active means normalized activity above about 1.9%;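 further: purified mutant Fbw7 with reduced substrate affinity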
TEAD-YAP inh: TEAD-YAP interaction inhibition, primary screen, TEAD-YAP interaction inhibitor project, luminescence, HEK-TIYL cells. AID 1259422, 2018. 640,000 tested, 1.4% active. TEAD-Gal4/YAP UAS-luciferase luminescence. inhibition, % at 9.12 µM; in the data active means inhibition above about 32%;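 further: 0% = median of test compound wells and 100% = reference inhibitor wells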
GPR151 activ: activators of human GPR151, primary screen, cell-based, PathHunter beta-arrestin, luminescence | G-protein coupled receptor 151 (Homo sapiens), Q8TDV0 | PathHunter beta-arrestin GPR151 cells | activation, % at 11.2 µM | 650,000 tested, 1% active; in the data active means activation above about 4.9%;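 further: 0% = median of compound wells and 100% = cells with positive control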
MITF primary: MITF inhibitors, primary screen, biochemical, AlphaScreen, human; Microphthalmia-associated transcription factor (Homo sapiens), O75030; AlphaScreen MITF homodimerization, bead proximity signal; inhibition, % at 2.6 µM; 650,000 tested, 0.91% active; AID 1259374, 2018; in the data active means inhibition above about 50%;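 further: 0% = vehicle wells with protein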
Target sequence (O75030 whole entry, looked up): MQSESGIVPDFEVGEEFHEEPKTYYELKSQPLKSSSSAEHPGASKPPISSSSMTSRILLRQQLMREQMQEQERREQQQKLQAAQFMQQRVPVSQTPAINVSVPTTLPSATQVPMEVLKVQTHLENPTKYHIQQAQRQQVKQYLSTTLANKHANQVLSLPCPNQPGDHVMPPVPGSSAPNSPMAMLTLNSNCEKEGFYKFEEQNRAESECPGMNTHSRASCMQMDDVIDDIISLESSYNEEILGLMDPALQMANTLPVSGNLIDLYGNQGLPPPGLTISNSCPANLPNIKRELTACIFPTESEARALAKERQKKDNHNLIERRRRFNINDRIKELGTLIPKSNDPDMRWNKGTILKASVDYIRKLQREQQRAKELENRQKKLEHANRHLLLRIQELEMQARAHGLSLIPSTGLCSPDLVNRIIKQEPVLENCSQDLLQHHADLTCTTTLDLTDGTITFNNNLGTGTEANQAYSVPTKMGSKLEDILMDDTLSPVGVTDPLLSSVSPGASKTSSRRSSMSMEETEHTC
GPR151 conf act: GPR151 activators, triplicate retest, confirmation, cell-based, PathHunter beta-arrestin, luminescence; activation, % at 11.2 µM; 6,700 tested, under 10 active; shares compounds with GPR151 activ; GPR151 PathHunter beta-arrestin cells, 90 min; % of EA-reagent control over plate median; AID 1508609, 2020;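 active means mean percent activation across replicates above the confirmation screen cutoff of 4.91%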
GPR119 ag: GPR119 activators in beta-arrestin cells, counter-screen for GPR151 activator project, cell-based, PathHunter beta-arrestin, luminescence, triplicate; shares compounds with GPR151 activ; 90 min; 0 = compound-well median, 100 = enzyme-acceptor control; activation, % at 11.2 µM; 6,700 tested, 0.3% active;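 active means mean percent activation in the counterscreen above 29.09%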;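 further: counterscreen on off-target GPR119 to flag nonselective hits from the GPR151 activator screen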
* marks the source's active call; other numbers are inactive results; / = not tested or not shown. Shown are actives, neighbours in structure and some others; about 3.5% of the full set was active somewhere.

SMILES | FBW7 activator | TEAD-YAP inh | GPR151 activ | MITF primary | GPR151 conf act | GPR119 ag
CCOC(=O)CC(NS(=O)(=O)c1ccccc1)c1ccc(OCC)cc1 (stereo not drawn) | 0 | 1 | 0 | -2 | / | /
COc1ccc(OC)c(Cc2nnc(CCC(=O)NCc3nc4ccccc4s3)o2)c1 | 0 | -9 | 6.3* | -6 | 1 | 12
Cc1ccc(S(=O)(=O)NCC2(c3cccs3)CCOCC2)c(C)c1 | 0 | -1 | 7.3* | 4 | 1 | -6
CCCn1c(-c2ccccc2)c(CC)n2c3c(=O)n(C)c(=O)n(C)c3nc12 | 1 | 6 | 1 | 12 | / | /
Cc1ccc(C(=O)COC(=O)CN2C(=O)C3C4C=CC(C4)C3C2=O)cc1[N+](=O)[O-] (stereo not drawn) | 0 | 3 | 13* | 1 | 0 | 10
Cc1cccc(NC(=O)CSc2nc3n[nH]c(C)c3c(=N)n2-c2ccc(Br)cc2)c1 | 0 | 3 | 5.8* | 3 | 0 | 5
CCOC(=O)C1CCCCN1Cc1ccc(O)cc1 (stereo not drawn) | 1 | 13 | 0 | 32 | / | /
CC(C)c1nc2cccnc2n1C1CCN(C(=O)c2n[nH]c3c2CCC3)CC1 | 0 | -13 | 10* | 17 | 1 | 10
CC(Oc1ccc(F)cc1)C(=O)NCc1ccc2c(c1)OCO2 (stereo not drawn) | 0 | 7 | 3 | 6 | / | /
COc1ccc(-c2nc3c(c4c2C[C@H](c2ccccc2)OC4)CN(C(=O)NCc2ccco2)CC3)c(C)c1 | 0 | / | 5.9* | 10 | 0 | -2
COc1cc(NC(=O)CSc2ccc(C(=O)O)cn2)cc(OC)c1 | 0 | -11 | 0 | -1 | / | /
O=C(O)c1ccccc1 | 0 | -1 | 0 | -4 | / | /
CC(C)OC(=O)/C(C#N)=C\c1cccs1 | 0 | -5 | 6.0* | -2 | -1 | -9
O=C1c2ccc([N+](=O)[O-])cc2C(=O)N1c1ccc(Cl)c(Cl)c1 | 0 | 9 | 6.9* | 7 | 1 | 7
CCCc1ccc(-c2ccc(C(=O)Oc3ccc(F)cc3)cc2)nc1 | 0 | -18 | 2 | 14 | / | /
Cc1nc(CCNC(=O)CC2C(=O)NCCN2Cc2cccc3ccccc23)sc1C (stereo not drawn) | 0 | -1 | 5.5* | 6 | 1 | 2
